Experimental data from PubChem BioAssay (NCI).
Where “and” joins values, the source holds several entries; their conditions need not be identical. Identical values can stand only once. Compounds without any hit were thinned out: in the full panel of roughly 83,000, 20% have a hit.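 Values shown are percent growth following 48 h exposure of cells in 96-well plates to a single concentration of compound; below 10 was considered active.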 Calls of active or inactive are those of the source.

Test system: HL-60(TB) leukemia
Assay: NCI-60 one-dose screen, 48 h (100 = growth as untreated, 0 = no growth, -100 = all killed)
Details: 10 µM unless noted

## CN(C)c1ccc2nc3ccc(=[N+](C)C)cc-3sc2c1
  growth: 0.249% (active) and -38.6% (active) and 19.8% (inactive)

## COC1=CC(c2ccc[nH]2)=N/C1=C\c1[nH]c(C)c(C(=O)CCCCC(=O)NCc2ccccc2)c1C
  growth: 69% (inactive)

## O=C(NCCc1ccccc1)C1CCC(=O)N1Cc1ccc(Br)cc1 (stereo not drawn)
  growth: 89% (inactive)

## Cc1cc(Br)nnc1Br
  growth: 84.3% (inactive)

## CCOc1ccc(/C=N\N2CCCCCC2)cc1OCC
  growth: 92.7% (inactive)

## Cc1nc2c(=O)[nH]c(SCC(=O)Nc3cccc(F)c3)nc2[nH]c1=O
  growth: 105% (inactive)

## COc1ccc2nc3ccc(OC)cc3c(SCCCN)c2c1
  growth: 50.2% (inactive)

## OCC1C2C=CC(C2)C1CO (stereo not drawn)
  growth: 87.5% (inactive)

## Cn1cc(-c2csc(-c3c[nH]c4ccc(Br)cc34)n2)c2ccnc(Cl)c21
  growth: 66.8% (inactive)

## CC1(C)CC[C@]2(C(=O)NCCNCCN)CC[C@]3(C)C(=CC[C@@H]4[C@@]5(C)CCC(=O)C(C)(C)[C@@H]5CC[C@]43C)[C@@H]2C1
  growth: -52.9% (active)

## COc1ccc(NC(=O)C2c3ccccc3C(=O)N(CC(C)C)C2c2cccs2)cc1 (stereo not drawn)
  growth: 90% (inactive)

## CCNC(=S)NN
  growth: 100% (inactive)

## CCC(=O)OCc1ccc(OC)cc1
  growth: 97% (inactive)

## CCc1c(CC(=O)O)c2cc(C)ccc2n1Cc1ccc(Cl)cc1
  growth: 89.3% (inactive) and 161% (inactive)

## Cc1cc(=O)oc2c1ccc1oc(C#N)c(C)c12
  growth: 107% (inactive)

## CCNC(=O)c1ccc2c(c1)nc(-c1ccc(Cl)cc1)n2-c1cc(C(C)(C)C)[nH]n1
  growth: 4.73% (active)

## NC1CCC(C(=O)O)CC1 (stereo not drawn)
  growth: 113% (inactive) and 110% (inactive)

## Cc1ccc(/C=C/C(=O)c2ccc(N)cc2)c(C)c1
  growth: 60.3% (inactive)

## CN1CCN(Cc2ccc3c(NNC(=O)c4ccccc4)nc4cc(F)ccc4n23)CC1
  growth: 7.8% (active)

## COc1cc(-c2csc(NC(=O)Nc3ccc(Cl)cc3Cl)n2)cc(OC)c1OC
  growth: 17% (inactive)

## Clc1ccc2c(NCCCNCc3ccc4c(c3)OCO4)ccnc2c1
  growth: 76.3% (inactive)

## O=C(O)c1[nH]c(=O)[nH]c(=O)c1[N+](=O)[O-]
  growth: 127% (inactive)

## CC(O)c1cnc(/C=C2\SC(=S)N(Cc3ccccc3)C2=O)s1 (stereo not drawn)
  growth: 20.4% (inactive)

## CCCCCCCC[C@@H]1N[C@@H](C(=O)OC)Cc2c1[nH]c1ccccc21
  growth: 99% (inactive)

## Cc1cc(Nc2ncnc3ccc(NC4=NC(C)(C)CO4)cc23)ccc1Oc1ccn2ncnc2c1
  growth: 5.69% (active)

## BrC/C=C/C[P+](c1ccccc1)(c1ccccc1)c1ccccc1
  growth: 9.15% (active)

## CC(C)(C)NC(C1=CC(C)(C)c2ccccc2C1=O)c1ccccc1 (stereo not drawn)
  growth: -45.2% (active)

## Clc1ccc2c(c1)c(-c1ccccc1)nc1nncn12
  growth: 112% (inactive)

## COc1ccccc1S(=O)(=O)Nc1ccc2c(c1)CN(C)C(=O)N2
  growth: 21.9% (inactive)

## C=CCOc1c(Br)cc(Br)cc1Br
  growth: 76.2% (inactive)

## Cc1c(N)ccc(-c2ccc(N)c(C)c2S(=O)(=O)O)c1S(=O)(=O)O
  growth: 94.7% (inactive)

## N#Cc1nc(-c2ccccc2)oc1S(=O)(=O)N1CCOCC1
  growth: 5.5% (active)

## COc1ccc2cc3[n+](cc2c1OC)CCc1cc2c(cc1-3)OCO2
  growth: 75.4% (inactive) and 70.1% (inactive)

## CC(=O)Nc1ccc(CC[C@H]2CCC/C=C/[C@@H]3C[C@H](O)C[C@H]3[C@H](O)/C=C/C(=O)O2)cc1
  growth: -9.6% (active)

## Oc1c(Cl)cc(Cl)cc1C=NCC1CCC(CN=Cc2cc(Cl)cc(Cl)c2O)CC1 (stereo not drawn)
  growth: 73.9% (inactive)

## Cn1c(N)c(N=O)c(=O)n(C)c1=O
  growth: 105% (inactive) and 89.8% (inactive)

## O=C(N/N=C/c1ccccc1O)C(O)(c1ccccc1)c1ccccc1
  growth: 35% (inactive)

## O=CC1(C2(C=O)c3ccccc3-c3ccccc32)c2ccccc2-c2ccccc21
  growth: -52.3% (active)

## COc1cc(-c2nn(-c3ccc(NC(=O)NCCCNC(=O)c4ccccc4)cc3)cc2-c2ccncc2)ccc1Cl
  growth: -0.104% (active)

## CC(CCc1ccc(Cl)c(Cl)c1)NCc1ccc(C(C)(C)C)cc1 (stereo not drawn)
  growth: 46.2% (inactive)

## O=C(CN1CCOCC1)N1CCOCC1
  growth: 101% (inactive) and 109% (inactive)

## CCN(CC)S(=O)(=O)c1cccc(-c2ccc3c(NC(=O)C4CC4)n[nH]c3c2)c1
  growth: 10.3% [6.25 µM] (inactive)

## CCc1cccc2c3c(sc12)C(c1ccc(F)cc1)C(C#N)=C(N)O3 (stereo not drawn)
  growth: 1.86% (active)
